LASV entry inh: qHTS for Inhibitors of binding or entry into cells for Lassa Virus. Lassa virus pseudotype entry inhibition, cell reporter. Potency, µM (titrated, usually from 37.9 µM), without a hit: at the highest dose activity change, negative = inhibition, hits mostly inhibitors. 300,000 compounds, 1.2% hits; calls by dose curve; tested in HEK293 cells; further: potency means the concentration at half of the fitted maximal effect; nearly all actives have a fitted effect of over 50% in size
Vaccinia Venus: qHTS for Stage-Specific Inhibitors of Vaccinia Orthopoxvirus: Venus Reporter Primary qHTS. AID 720580, 2013. 330,000 compounds, 0.46% hits. Vaccinia virus Venus reporter expression, fluorescence. Potency, µM (titrated, usually from 36.5 µM), for inactives: top-dose activity change, negative = inhibition, actives largely listed as inhibitors; calls by dose curve; tested in A549 cells; further: potency means the concentration at half of the fitted maximal effect; nearly all actives have a fitted effect of over 30% in size
HCMV inh: qHTS Assay for inhibitors of the human cytomegalovirus (HCMV); activity change, negative = inhibition, % at 57.5 µM; 410,000 compounds, 4.5% hits; HFF cells, HCMV-luciferase reporter, 72 h; active compounds read low; in the data active means activity change below about -60%; inconclusive means no clear call, values can overlap the other calls; inactive means above about -39%
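Cell-based, HFFs, 1000 cells/well, 16 h 37C; cpds in DMSO + HCMV-luc, MOI 1 PFU/cell; 72 h 37C; OneGlo luminescence after 5 min RT; norm. to buffer vs Salinomycin 10uM.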
MARV entry inh: qHTS for inhibitors of binding or entry into cells for Marburg Virus. Potency, µM (highest dose often 37.8 µM), without a hit: at the highest dose activity change, negative = inhibition, usual class: inhibitors. Marburg virus pseudotyped entry inhibition, cell reporter. AID 540276, 2011. 300,000 compounds, 1.8% hits; calls by dose curve; tested in HEK293 cells; further: potency means the concentration at half of the fitted maximal effect
Vaccinia mCherry: qHTS for Stage-Specific Inhibitors of Vaccinia Orthopoxvirus: mCherry Reporter Primary qHTS | Vaccinia virus mCherry reporter infection, fluorescence | Potency, µM (doses to about 36.5 µM), for the others: at the top dose activity change, negative = inhibition, usual class: inhibitors | 310,000 compounds, 0.63% hits; calls by dose curve; tested in A549 cells; further: potency means the concentration at half of the fitted maximal effect; nearly all actives have a fitted effect of over 35% in size
FMDV inh: High Throughput Screening for Foot and Mouth Disease Virus Antivirals; Potency, µM (highest dose often 57.9 µM), for inactives: top-dose activity change, negative = inhibition, most hits filed as inhibitors; AID 1159524, 2015; FMDV antiviral cell-based qHTS; 410,000 compounds, 1.2% hits; calls by dose curve; tested in HEK293T cells; further: read-out not given here; potency means the concentration at half of the fitted maximal effect; nearly all actives have a fitted effect of over 45% in size
An asterisk follows results filed as active; i = inactive; ? = inconclusive; nt = no result given; [ ] = another dose, or the depositor's remark. Rows were chosen to be rich in hits. Some 6.5% of all compounds tested hit in one or more screens of this group. On the % scale 0 is the no-effect control and ±100 the full control effect.

SMILES	LASV entry inh	Vaccinia Venus	HCMV inh	MARV entry inh	Vaccinia mCherry	FMDV inh
O=c1cnc2cncnc2n1Cc1ccc(F)cc1	nt	nt	nt	nt	nt	-3%
Cc1ccccc1C1=NC(C(F)(F)F)(C(F)(F)F)c2c(n(C)c(=O)n(C)c2=O)N1	-8%	-22%	?	-3%	i	-23%
Clc1ccc(-c2cn(-c3ccc(Cl)cc3)c3[n+]2CCCCC3)cc1	21%	-10%	?	?	-6%	?
CN(C)c1ccc(/C=C2\CCc3ccccc32)cc1	nt	12%	nt	nt	23%	nt
COc1ccc2c(c1)C(n1ccc3ccccc31)C(=O)N2Cc1ccc(C(F)(F)F)cc1 (stereo unspecified)	nt	nt	27	nt	nt	nt
Nc1[nH]n2c(=O)c3c(nc2c1N=Nc1ccc(Cl)cc1)CCCC3	10%	-18%	-95*	2%[46.1 µM]	nt	-28%
CCN(Cc1ccncc1)C(=O)CC1C(=O)NCCN1Cc1ccc(F)c(F)c1 (stereo unspecified)	nt	nt	-78*	nt	nt	-16%
Cc1ccc(C)c(NS(=O)(=O)c2cc(C(=O)NCCSC3CCCCC3)ccc2C)c1	-41%	-27%	-14	-18%	?	-13%
C=CCn1c(SCC(=O)N2CCc3ccccc3C2)nc2sc(C)cc2c1=O	?	?	-8	?	nt	22µM*
O=C(Cn1cnc2ccccc21)N/N=C/C(Br)=C/c1ccccc1	-18%	?	-66*	-19%	?	?
Cc1cc2c(cc1C)N[C@]1(C[C@H]3CCCC(=O)N4CC[C@@H](C1)[C@@H]34)C(=NC1CCCCC1)N2	nt	-13%	nt	nt	-16%	nt
CN(C)c1ccc(/C=N/NC(N)=S)cc1[N+](=O)[O-]	-5%	4µM*	12	-8%[46.1 µM]	3.5µM*	28%
CSc1nc2nc3c(cc2c(=O)n1-c1ccccc1C)CCCC3	?	-18%	-91*	?	10%	?
COc1ccccc1Nc1c2c(nc3ccc(NC(=O)/C=C/c4cccc(OC)c4OC)cc13)CCCC2	-20%[46.1 µM]	?	-99*	?	?	-27%
COC(=O)c1[nH]c2c(c1C)C(=O)CC(c1ccccc1)C2 (stereo unspecified)	?	?	-69*	?	-9%	nt
Cc1ccccc1/C=C/C(=O)c1ccc([N+](=O)[O-])o1	nt	?	-103*	nt	?	22µM*
CC(C)c1ccc(C2CC(=O)c3cnc(N4CCc5ccccc5C4)nc3C2)cc1 (stereo unspecified)	-14%	nt	12	12%	nt	9%
O=C(NC(Cc1c[nH]c2ccccc12)C(=O)N/N=C/c1cccnc1)c1cccs1 (stereo unspecified)	?	10%	-78*	?	-22%	-12%
COc1cc(/C=C/C(=O)c2c(O)cc(C)oc2=O)cc(OC)c1O	0%	59%	-68*	-20%	68%	14µM*
Cc1ccc(S(=O)(=O)N2CCN(Cc3nnc(-c4c(-c5ccccc5)noc4C)o3)CC2)cc1	16%	-4%	-30	4%	i	40µM*
COc1ccc(CNC(=O)c2nc(SCc3ccccc3F)ncc2Cl)cc1	?	-5%	-31	?	-11%	?
COc1ccc(C(=O)NNc2ncnc3c2cnn3-c2ccc(C)cc2C)cc1	1%[46.1 µM]	-9%	10	nt	i	5%
CN1CCN(NC(=O)c2cn(-c3ccccc3)nc2-c2ccc(OC(F)F)cc2)CC1	7%	-24%	-38	7.1µM*	-21%	-5%
COC(=O)c1scc(-c2ccc(C)cc2)c1S(=O)(=O)Nc1ccc(OC(F)(F)F)cc1	3%[46.1 µM]	-4%	-11	nt	-15%	-2%
CC(C)NC(=O)CSc1nc(-c2ccccc2)cs1	nt	-4%	112	nt	i	40%
O=C(NC1CCCCC1)c1ccc(Cn2c(SCc3cccc(F)c3)nc3cccnc32)cc1	-1%[46.1 µM]	-26%	?	nt	-23%	-26%

Source: PubChem
